KB-3-1 cytotox – KB-3-1 parental cell cytotoxicity. KB-3-1 viability, CellTiter-Glo ATP luminescence, 72 h. Potency, µM (doses to about 46.1 µM), most hits filed as cytotoxic. actives 1.4% (n = 400,000). AID 1347075; also: potency is read from the fitted curve at half-maximal effect; nearly all actives have a fitted effect of over 60% in size
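Cells are dispensed, compounds pinned in, plates held at 37 °C for 72 h, then CellTiter-Glo is added and luminescence read after 10 minutes. Cell line: parental KB-3-1 in phenol-red-free DMEM, 10% FBS.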
A549 tox – counter-screen for Nrf2 inhibitors: cytotoxicity in A549 cells; actives 0.16% (n = 390,000); A549 ARE-Fluc cells, CellTiter-Fluor viability, 18-24 h; Potency, µM (titrated, usually from 46 µM), without a hit: at the highest dose activity change, negative = cytotoxicity, hits mostly inhibitors; AID 504648; also: potency is read from the fitted curve at half-maximal effect
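Cytotoxicity counterscreen: CellTiter-Fluor fluorescence was measured in A549 ARE_Fluc cells after 18-24 h of compound exposure in a concentration series. The subsequent BugLite luminescent read reports ARE-luciferase activity.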
PI4K2A inh – inhibitors of human PI4K2A; Q9BTU6; purified PI4K2A, ADP-Glo luminescence, 1 h; active compounds read low; activity change, negative = inhibition, % at 76.9 µM; actives 0.13% (n = 420,000); AID 1346378; in the data active = activity change below about -50%; inconclusive = mostly about -30% to -49%;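 also: -100% = wells without enzyme as full effect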
Target sequence (Q9BTU6 whole entry, looked up): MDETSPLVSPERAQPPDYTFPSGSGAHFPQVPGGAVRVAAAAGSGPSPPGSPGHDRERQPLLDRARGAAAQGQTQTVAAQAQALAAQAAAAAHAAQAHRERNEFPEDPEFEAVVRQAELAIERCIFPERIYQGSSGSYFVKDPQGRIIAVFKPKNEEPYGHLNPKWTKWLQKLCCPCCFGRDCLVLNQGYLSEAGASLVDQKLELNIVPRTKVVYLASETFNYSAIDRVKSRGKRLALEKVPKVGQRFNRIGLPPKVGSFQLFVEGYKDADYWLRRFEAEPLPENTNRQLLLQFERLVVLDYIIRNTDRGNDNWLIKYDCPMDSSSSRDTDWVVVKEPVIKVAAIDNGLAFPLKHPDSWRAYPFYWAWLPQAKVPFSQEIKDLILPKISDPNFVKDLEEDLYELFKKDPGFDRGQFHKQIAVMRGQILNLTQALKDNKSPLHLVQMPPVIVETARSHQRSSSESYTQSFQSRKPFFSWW
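ADP-Glo luminescence measured ADP generated by PI4K2A enzyme (4 ug/mL before mixing) with 1.2 mM PI substrate (pre-mix) and 300 microM ATP (pre-mix). Tris pH7.5 buffer with MgCl2, Triton X-100; 1 h reaction at ambient temperature.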
Nrf2 block – blocks Nrf2 signaling; A549 ARE-Fluc reporter, luciferase luminescence, 18-24 h; Potency, µM (top dose mostly 46 µM), for the others: top-dose activity change, negative = inhibition, usual class: inhibitors; actives 2.1% (n = 360,000); also: potency is read from the fitted curve at half-maximal effect; nearly all actives have a fitted effect of over 60% in size
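Nrf2 activity is the BugLite luminescence, read 15 min after reagent at room temperature, following CellTiter-Fluor cytotoxicity readout (30 min, 37C). Compound titrations were applied for 18-24 h to 5000 A549 ARE_Fluc cells/well in 5% FBS OPTI-MEM.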
KB-V1 MDR tox – kills drug-selected multidrug resistant KB-V1 cells; AID 1347076; actives 3.4% (n = 400,000); Potency, µM (highest dose often 46.1 µM), usual class: cytotoxic; KB-V1 MDR cells viability, CellTiter-Glo, 72 h; also: potency is read from the fitted curve at half-maximal effect; nearly all actives have a fitted effect of over 60% in size
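KB-V1, DMEM (no phenol red) + 10% FBS; cpd pin-transferred, titration series; 72 h, 37 degrees C; CellTiter-Glo, luminescence. Data normalized, curve-fit.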
Giardia kill – Giardia lamblia killing. Giardia lamblia trophozoite viability. activity change, % at 7.66 µM, hits read low. actives 0.15% (n = 340,000). AID 540267; in the data active = activity change below about -80%; inconclusive = between about -30% and that limit;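 also: parasites exposed to compound for two days anaerobically before the ATP read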
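Trophozoite viability was measured as ATP-dependent luminescence, read 15-30 min after reagent addition. Before that, parasites at 100 cells/well were exposed to compounds for 48 h, anaerobically, at 37 deg C.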
Starred values were filed as active, the others as inactive. Compounds with a hit are over-represented: about 5.7% of the library has one in this group of screens. Unless noted, calls follow the shape of the dose curve; as a rule, active = well fitted curve in the direction sought with a large enough effect; inconclusive = small, poorly fitted or top-dose-only effect, or another doubt; inactive = no such curve, though single readings can be large; an effect the other way counts as inactive or inconclusive. Unless noted, % is scaled to controls: 0 for no effect and ±100 for the full control effect.

For O=C(Nc1ccc(-c2nc3cccnc3s2)cc1)C1CCCO1 (centres undefined) the results were KB-3-1 cytotox inactive, A549 tox -2%, PI4K2A inh -57*, Nrf2 block inconclusive, KB-V1 MDR tox inactive and Giardia kill inconclusive.
For NS(=O)(=O)c1ccc(OCCCN2CCC(C(O)(c3ccccc3)c3ccccc3)CC2)cc1 the results were PI4K2A inh 5.
Screening COc1ccc(-n2cc(C(=O)N(C)c3cc(C)ccc3OC)c3ccccc3c2=O)cc1 returned A549 tox 0%, PI4K2A inh -5 and Nrf2 block 11%.
For COc1ccc(C2=Nn3c(nnc3-c3ccccc3F)SC2)cc1OC1CCCC1 the results were KB-3-1 cytotox 8.2µM*, A549 tox -24%, PI4K2A inh 1, Nrf2 block inconclusive, KB-V1 MDR tox inconclusive and Giardia kill inconclusive.
Screening COc1ccc(CN(Cc2ccccc2)C(=O)c2ccccc2O)cc1COc1ccc(NC(C)=O)cc1 returned A549 tox -1% and Nrf2 block 21%.
Screening COc1cc(SC)ccc1C(=O)NCCOc1c(C)cc(C)cc1C returned KB-3-1 cytotox inconclusive, A549 tox 2%, PI4K2A inh 8, Nrf2 block 3%, KB-V1 MDR tox 21µM* and Giardia kill -12.
For COC(=O)c1ccc(NC(=S)NC(=O)c2c(Cl)cnn2C)cc1 the results were KB-3-1 cytotox inactive, A549 tox 1%, PI4K2A inh -8, Nrf2 block inconclusive, KB-V1 MDR tox inactive and Giardia kill 3.
For CCOc1cccc2sc(NC(=O)c3ccc(S(=O)(=O)N4CCCCC4C)cc3)nc12 (centres undefined) the results were A549 tox 6% and PI4K2A inh 1.
For COc1ccc(-n2nc([N+](=O)[O-])c(=NCc3ccc4c(c3)OCO4)n2O)cc1 the results were KB-3-1 cytotox inactive, A549 tox -21%, PI4K2A inh 1, Nrf2 block inconclusive, KB-V1 MDR tox 21µM* and Giardia kill -92*.
`CC(=O)c1nnn(-c2nc(N)nc(N(c3ccccc3)c3ccccc3)n2)c1C` gave KB-3-1 cytotox inactive, A549 tox -25%, PI4K2A inh -1, Nrf2 block -24%, KB-V1 MDR tox 10µM* and Giardia kill -4.
`O=C(NCC(c1ccc(F)cc1)N1CCOCC1)c1ccc([N+](=O)[O-])o1` (centres undefined) gave KB-3-1 cytotox inconclusive, A549 tox -9%, PI4K2A inh 6, Nrf2 block 3%, KB-V1 MDR tox inconclusive and Giardia kill -101*.
CC(=O)Nc1ccn(C2OC(C(COC(C)=O)NC(=O)C(COCc3ccccc3)NC(=O)OC(C)(C)C)C(OC(C)=O)C2OC(C)=O)c(=O)n1 (centres undefined) was read as A549 tox 1%, Nrf2 block 21% and Giardia kill -5.
`Cc1[nH]c(=O)c(C(=O)/C=C/c2ccccc2F)c2c1CCCC2` gave KB-3-1 cytotox 6.5µM*, A549 tox inconclusive, PI4K2A inh 12, KB-V1 MDR tox 6.5µM* and Giardia kill 8.
Cc1ccccc1Nc1nc(N)c(C(=O)c2ccccc2Cl)s1 was read as A549 tox 5%, PI4K2A inh 5 and Nrf2 block inconclusive.
O=C(Cn1c(=O)n(-c2ccccc2)c(=O)c2oc3ccccc3c21)Nc1ccccc1 was read as KB-3-1 cytotox inactive, A549 tox -21%, PI4K2A inh -2, Nrf2 block -2%, KB-V1 MDR tox 15µM* and Giardia kill -2.
For N#C/C(=C/c1ccc2c(c1)OCO2)C(=O)NCCc1c[nH]c2ccccc12 the results were KB-3-1 cytotox inactive, A549 tox -13%, PI4K2A inh 10, Nrf2 block -23%, KB-V1 MDR tox 15µM* and Giardia kill 1.
For CC[N+](CC)(CC#Cc1ccccc1)CC#Cc1ccccc1 the results were KB-3-1 cytotox 8.2µM*, A549 tox 1%, PI4K2A inh 0, Nrf2 block 15µM*, KB-V1 MDR tox inactive and Giardia kill -3.
For COc1ccccc1C1c2c(-c3ccc(Cl)cc3)n[nH]c2C(=O)N1c1ccc(C)cc1 (centres undefined) the results were KB-3-1 cytotox inactive, A549 tox -21%, PI4K2A inh -2, Nrf2 block inconclusive and KB-V1 MDR tox 26µM*.
`O=C(OCC(=O)N1CCN(C(=O)c2ccco2)CC1)c1cc(-c2ccc(Cl)c(Cl)c2Cl)nc2ccccc12` gave KB-3-1 cytotox inconclusive, A549 tox inconclusive, PI4K2A inh -5, Nrf2 block inconclusive, KB-V1 MDR tox 21µM* and Giardia kill 40.
Screening Cc1cc2c(cc1S(=O)(=O)Nc1cccc(Cl)c1C)OCCN2C returned A549 tox -1%, PI4K2A inh -5 and Nrf2 block -14%.
Screening Cc1c(-c2nc(N)nc(Nc3ccccc3F)n2)oc2ccccc12 returned KB-3-1 cytotox inactive, PI4K2A inh -1, Nrf2 block inconclusive, KB-V1 MDR tox 16µM* and Giardia kill 6.
`CC1=NN(c2ccc(N)cc2)C(=O)C1` gave KB-3-1 cytotox inactive, A549 tox 2%, PI4K2A inh -66*, Nrf2 block 3%, KB-V1 MDR tox inactive and Giardia kill 4.
For CC(C)NC(=O)c1ccc(C=O)cc1 the results were PI4K2A inh 0.
`C=CCn1c(SCC#N)nc2cc(Cl)ccc2c1=O` gave KB-3-1 cytotox inactive, A549 tox 0%, Nrf2 block -9%, KB-V1 MDR tox inactive and Giardia kill -28.
For CCCC[n+]1ccn(C2=C([O-])c3ccccc3C(=O)/C2=N\S(=O)(=O)c2ccccc2)c1 the results were KB-3-1 cytotox inconclusive, A549 tox inconclusive, PI4K2A inh -6, Nrf2 block 20µM*, KB-V1 MDR tox inactive and Giardia kill -20.
Screening N#Cc1nc(NCCO)nc(Nc2ccccc2)n1 returned A549 tox -7% and Nrf2 block 7%.
`CCCC[C@H]1C2CC(OC(=O)Nc3cc(C)cc(C)c3)C(C2)[C@H]2CCCCN21` (some centres undefined) gave PI4K2A inh -7.

Source: PubChem BioAssay
